Values joined by “and” are separate entries in the source; they are usually repeats but may differ in a detail not shown here. Identical values can stand only once. Out of some 430,000 compounds screened, about 2,600 (0.6%) were called active. Cut-off read from the data, not from the text of the source: active = inhibition mostly above about 37% (no sharp cut-off); inactive = mostly below about 20%. The sample as a whole holds a higher share of actives than the screen did.

The test system of this experiment is PriA–SSB C-terminal tail interaction (Klebsiella pneumoniae). Put plainly: blocks PriA binding to SSB C-terminal tail, primary screen, biochemical, AlphaScreen (AID 1272365).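 For inhibition: plate controls were negative control peptide for no effect and reference peptide for full effect.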 The note with it: AlphaScreen SSBct-PriA binding, biotinylated peptide; at 33 µM, stronger effect = higher value. Background: In Alpha technology, singlet oxygen from a donor bead excites a nearby acceptor bead.
What is called inhibition is the drop in the measured response relative to a control, in per cent. `COCCCNC(=O)c1ccc2c(c1)ncn2-c1ccccc1OC`: the inhibition was -10.8% (inactive). Turning to `CC(=NNC(=O)C(c1ccncc1)N1CCOCC1)c1ccc(Br)cc1` (stereo not drawn), the inhibition was 1.79% (inactive). `CC(C)Oc1ccc(C(=O)Nc2cc(=O)n(C)c(=O)n2C)cc1`: the inhibition was -9.4% (inactive).

Consider `NS(=O)(=O)c1ccc(NC(=O)c2cn(Cc3cccc(F)c3)nc2OCc2cccc(F)c2)cc1`, for which the inhibition is -16% (inactive). Take `COc1ccc(N2CCn3c(SCC(=O)Nc4ccc(OC)cc4OC)nnc32)cc1`: the inhibition is -12% (inactive). `O=C1c2ccccc2NC(c2ccccn2)N1NS(=O)(=O)c1ccccc1` (stereo not drawn): the inhibition is -13.5% (inactive). For the molecule `Cc1ccc(NC(=O)Cc2csc(SCC(=O)c3ccc4c(c3)OCO4)n2)cc1F`, the inhibition is 0% (inactive).

Take `CCOC(=O)c1c(C)n(-c2ccc(C)cc2)c2ccc(OCC(O)CNCc3ccco3)cc12` (stereo not drawn): the inhibition was 69% (active). For `O=C(Nc1ccc([N+](=O)[O-])cc1Br)C12CC3CC(CC(C3)C1)C2`, the inhibition was -8% (inactive). As for `COc1cccc(CCNC(=O)C2CS(=O)(=O)CN2C(=O)c2ccccc2)c1` (stereo not drawn), the inhibition was -9% (inactive).

Consider `O=C(CN1C(=O)COc2ccccc21)Nc1ccc(F)cc1`, for which the inhibition is 48.3% (active). To `Cc1ccc2c(Cl)c(C(=O)NCCCn3ccnc3)sc2c1` belongs 9.4% (inactive); to `COc1cc2nc(N(CCN(C)C)C(=O)c3ccc(S(=O)(=O)N(C)Cc4ccccc4)cc3)sc2cc1OC`, 24% (inactive); to `O=C(NCCn1nc(C(F)(F)F)c2c1CCCC2)c1c(F)cccc1Cl`, -4% (inactive). For `COc1ccc(S(=O)(=O)NCc2ccccc2-c2ccsc2)cc1Cl`, the inhibition is -26% (inactive). Take `CCCCOCCCn1c(NS(=O)(=O)c2ccccc2)c(S(=O)(=O)c2ccc(C)cc2)c2nc3ccccc3nc21`: the inhibition is 67.3% (active).

Consider `O=C1c2ccccc2C(=O)c2c1cccc2N1CCN(Cc2ccccc2)CC1`, for which the inhibition is 50.5% (inactive). Consider `CN1CCCc2cc(CCNC(=O)c3ccc(Br)cc3)ccc21`, for which the inhibition is 18% (inactive) and -16% (inactive). Turning to `O=C(c1ccc(Cl)s1)N(Cc1nnc(-c2ccccc2Cl)o1)C1CC1`, the inhibition was -3.73% (inactive). Then `CSc1ccc(NC(=O)c2ccccc2F)nn1`, with 2% (inactive); and `COc1ccc(F)cc1S(=O)(=O)Nc1ccc2c(c1)CCCN2S(=O)(=O)c1ccccc1`, with 1% (inactive); and `COc1ccc(OC)c(C(=O)Nc2nnc(Cc3ccc(Cl)s3)o2)c1`, with -12% (inactive). Consider `Cc1cc([N+](=O)[O-])c(N2CCC[C@@H]2C(=O)O)c([N+](=O)[O-])c1`, for which the inhibition was -16.2% (inactive). On to `O=C(CSc1ccc(-c2ccccn2)nn1)Nc1ccccc1`, for which the inhibition was 90.4% (active). As for `Cc1ccccc1OCCC(=O)Nc1c(C)n(C)n(-c2ccccc2)c1=O`, the inhibition is -12.4% (inactive). On to `O=S(=O)(c1ccccc1F)N1CCN(c2cnnc(N3CCCC3)c2)CC1`, for which the inhibition was 0% (inactive). Turning to `CC(=O)Nc1nnc(Cc2ccc(F)cc2)o1`, the inhibition was 1% (inactive).

For `CCOC(=O)N1CCC(NC(=O)Cc2csc(Nc3ccc(F)cc3)n2)CC1`, the inhibition was 2% (inactive). Take `COc1ccc2oc(-c3csc(NC(=O)c4ccc(N5C(=O)CCC5=O)cc4)n3)cc2c1`: the inhibition is 6% (inactive).

Consider `O=C1CCC(C(=O)Nc2nc(CC(=O)N3CCN(c4ccccn4)CC3)cs2)N1` (stereo not drawn), for which the inhibition was 8% (inactive).

As to `COc1cccc2cc(C(=O)C3=C(O)C(=O)N(CCN(C)C)[C@@H]3c3ccccc3F)oc12`, the inhibition is -20% (inactive). `O=C(Nc1nccs1)C1CCCN1S(=O)(=O)c1cccc2cccnc12` (stereo not drawn): the inhibition is -2.31% (inactive).

As for `COc1cccc(NC(=O)C2C(c3ccccc3)C2(Cl)Cl)c1` (stereo not drawn), the inhibition was -12.2% (inactive).

On to `CN1CCc2cc(C(CNC(=O)C(=O)Nc3ccccc3F)N(C)C)ccc21` (stereo not drawn), for which the inhibition was 14% (inactive).

In the case of `COc1cccc(OC)c1C(=O)N1CCN(Cc2cccnc2)CC1`, the inhibition is 49% (active). For the molecule `CCOc1ccccc1C(=O)N1CCN(c2ccc(-c3ccccn3)nn2)CC1`, the inhibition was 100% (active). `COC(=O)c1ccc(C=NN2C(C)CCCC2C)cc1` (stereo not drawn): the inhibition was 14.5% (inactive). To `Nc1[nH]nc2nc(-c3ccccn3)ccc12` belongs 94.2% (active); to `CCOc1cc(-c2nnc(NC(=O)c3cc(Cl)ccc3Cl)o2)cc(OCC)c1OCC`, 0% (inactive).

As to `CC(C)C1Nc2ccccc2C(=O)N1CC(=O)Nc1nc(-c2ccccn2)cs1` (stereo not drawn), the inhibition was 94.5% (active). On to `COC(=O)c1ccc2c(=O)n(CCCC(=O)NCc3cccs3)c(=S)[nH]c2c1`, for which the inhibition was -3% (inactive).

Regarding `N#CCSc1ncc(-c2ccc(Br)cc2)n1-c1ccc(F)cc1`, the inhibition was 7% (inactive). Turning to `CCCOc1ccc(-c2nc(C#N)c(N3CCCCC3)o2)cc1`, the inhibition is 90% (active).

Regarding `Cc1cccc(CCNS(=O)(=O)c2ccc3c(c2)NC(=O)CO3)c1`, the inhibition is 1.31% (inactive). Regarding `CCSc1ccc(C(=O)Nc2sc(-c3ccccc3)cc2C(N)=O)cc1`, the inhibition is -22% (inactive). Turning to `NC(=O)CSc1ccc2nnc(-c3ccccn3)n2n1`, the inhibition was 72% (active). With `O=C(CNc1ccc2ccccc2c1)NN=Cc1ccc(C(=O)O)cc1`, the inhibition was 13.8% (inactive).

For the molecule `O=C(CCN1C(=O)C2C3C=CC(C3)C2C1=O)Nc1ccccc1F` (stereo not drawn), the inhibition was -14.1% (inactive). As to `C/C(=N\Nc1ccc(S(N)(=O)=O)cc1[N+](=O)[O-])c1cccs1`, the inhibition result was “inactive”.

Consider `CCc1ccc(Nc2ccc([N+](=O)[O-])c3nonc23)cc1`, for which the inhibition was 79.3% (active). For `CS(=O)(=O)N1CCCC(C(=O)Nc2nc(-c3nc4ccccc4s3)cs2)C1` (stereo not drawn), the inhibition is -20% (inactive). To `COc1ccc(C)cc1NC(=O)CSc1ncc(-c2ccccc2)n1C` belongs -3% (inactive); to `COc1ccc(SCCC(=O)Nc2nc(-c3ccccn3)cs2)cc1`, 81% (active). To `O=C(NCC#CCOc1ccc2c(c1)OCO2)Nc1ccccc1C(F)(F)F` belongs -21% (inactive); to `O=C(c1cccc(Oc2ncccn2)c1)N1CCCC1`, -8% (inactive); to `O=C(CSc1cccc2cccnc12)Nc1ccc(Br)cc1`, 27.6% (inactive). For the molecule `Cc1ccc(NS(=O)(=O)c2ccc(N/N=C/c3ccccc3OCC(=O)O)c([N+](=O)[O-])c2)c(C)c1`, the inhibition entry was “active”. As to `COc1cc(NC(=O)Cc2c(C)noc2C)ncn1`, the inhibition was -19% (inactive). With `Cn1cccc1-c1noc(CNC(=O)c2n[nH]c(=O)c3ccccc23)n1`, the inhibition is -3% (inactive). In the case of `Cc1nn(C)c(C)c1S(=O)(=O)NCC1CCN(c2ccccn2)CC1`, the inhibition was 2% (inactive).

For the molecule `COc1cc(N2CCN(C(=O)Nc3ccc(F)c(Cl)c3)CC2)nc(C)n1`, the inhibition was -8% (inactive). Regarding `Cc1cc(C)n(-c2nc(O)cc(=O)[nH]2)n1`, the inhibition is 5.59% (inactive). Turning to `Cc1cc(NC(=O)C(C)(C)Oc2ccc(Cl)cc2)n(-c2nc3c(c(=O)[nH]2)CCC3)n1`, the inhibition is -1% (inactive). As for `Cc1ccc(C(=O)N/C(=C\c2cccs2)C(=O)NCCc2ccccn2)cc1C`, the inhibition is -25.3% (inactive). Take `O=C(c1cc(-c2ccco2)nc2ccccc12)N(Cc1nnc(-c2ccc(Cl)cc2)o1)C1CC1`: the inhibition is 38.9% (active). Regarding `COC(=O)c1ccc(C=NNC(=O)CNc2cccc(C)c2)cc1`, the inhibition is -5.68% (inactive). In the case of `c1ccc(-c2cn3c(n2)CCc2ccc4cccnc4c2-3)cc1`, the inhibition is 39.4% (active).

Regarding `Cc1ccccc1C(=O)NCC(c1ccco1)N1CCc2ccccc21` (stereo not drawn), the inhibition is -7.16% (inactive). Take `CC1(C)N=C(c2ccccn2)C(C)(C)N1O`: the inhibition is -5.91% (inactive). Then `CC1=NN(CCN2CCN(c3ccc(F)cc3)CC2)c2nc3c(c(=O)n(C)c(=O)n3C)n2C1`, with 6% (inactive) and -7% (inactive); and `Cc1cccc(-n2cnc(C(=O)Nc3cccnc3)c2)n1`, with -12.9% (inactive).

Consider `O=C1COc2ccc(C(=O)COC(=O)c3ccccc3Cl)cc2N1`, for which the inhibition is -1.39% (inactive). With `Oc1c(CN2CCCC2)cc(Cl)c2cccnc12`, the inhibition was 103% (inactive).

As for `O=C(NCC1(c2ccsc2)CCCC1)Nc1cccs1`, the inhibition is 53% (active). Consider `Cc1ccc(SCCC(=O)Nc2nc(-c3ccc4c(c3)OCCO4)cs2)cc1`, for which the inhibition is 8% (inactive). For `Cn1nc(CNS(=O)(=O)C2CC2)cc1-c1ccco1`, the inhibition is -8% (inactive). To `Cc1noc(C)c1CC(=O)NCCn1cnc2ccsc2c1=O` belongs -1% (inactive). For `Cc1ccc(-c2csc(NC(=O)[C@H](C(C)C)N3C(=O)c4ccccc4C3=O)n2)cc1`, the inhibition is -1% (inactive).

In the case of `Cc1cc2ncc(NC(=O)NCCOc3ccccc3)cn2n1`, the inhibition is -12% (inactive). With `COc1ccc(N2CCN(c3ccc([N+](=O)[O-])nc3)CC2)cc1`, the inhibition is 3.99% (inactive). On to `Cc1nnc(NC(=O)CSc2nnc(-c3ccccc3C)o2)s1`, for which the inhibition was 11% (inactive).

As to `OC(COc1ccc2c(c1)CCC2)CN1CCN(c2cccc(Cl)c2)CC1` (stereo not drawn), the inhibition was -11% (inactive). To `O=C(C[C@H]1C/C=C/CCCC(=O)OC[C@H]2CCCN2C1=O)NCCO` belongs -5.28% (inactive); to `O=C(NCCc1ccc(N2CCCC2)cc1)c1ccco1`, -19% (inactive); to `CCOc1ccc(N(CC)S(=O)(=O)c2cccc3nsnc23)cc1`, 4.13% (inactive). For `N#CC1=C(N)Oc2c(sc3ccccc23)C1c1ccco1` (stereo not drawn), the inhibition is 2.22% (inactive).

Turning to `c1ccc(-c2nc(-c3cnccn3)n[nH]2)nc1`, the inhibition was 125% (active).

On to `COc1ccc(NC(=O)NCC(c2ccc3c(c2)CCCN3C)N2CCCC2)cc1OC` (stereo not drawn), for which the inhibition is 25% (inactive). Take `CCCN1CCCc2cc(CCNS(=O)(=O)c3ccc(NC(C)=O)cc3)ccc21`: the inhibition was 85% (active). Turning to `Cc1cccc2[nH]c(COc3ccc(F)cc3)nc12`, the inhibition was -4% (inactive). As to `O=C(c1ccc(F)cc1)c1cn(Cc2ccc(F)cc2)c2cc3c(cc2c1=O)OCCO3`, the inhibition is 115% (active). Then `COc1cc(NS(=O)(=O)c2ccc(NC(=O)c3cc4c(ccc5ccccc54)oc3=O)cc2)ncn1`, with -16% (inactive). To `CC1CN(S(=O)(=O)c2ccc(C(=O)N(CCN(C)C)c3nc4cc5c(cc4s3)OCCO5)cc2)CC(C)O1` (stereo not drawn) belongs 15% (inactive); to `CCOC(=O)c1ccc(NNC(C)=O)c([N+](=O)[O-])c1`, 3.85% (inactive). To `CN1CCC(=O)N([C@H](CO)Cc2ccccc2)CC1` belongs -2.41% (inactive); to `Clc1cccc(N=C2NN=C(c3ccc4c(c3)OCCO4)CS2)c1`, 44.3% (active); to `Cc1ccc(NC(=O)C(=O)NCC(c2ccc(F)cc2)N2CCN(C)CC2)cc1Cl` (stereo not drawn), -4% (inactive). On to `COc1cc(C(CCN2CCN(c3ccccc3)CC2)c2c(OC)cc(OC)c3ccc(=O)oc23)cc(OC)c1OC` (stereo not drawn), for which the inhibition is -0.54% (inactive).

Values taken from PubChem BioAssay AID1272365 (Small Molecule Screening Facility, UW Madison, 2018).
